Eleven compounds from PubChem BioAssay (NCATS) can be followed below.

SMILES strings stand for the structures. Values joined by “and” are separate entries in the source; they are usually repeats but may differ in a detail not shown here. Equal values may be shown once. Results filed as inconclusive are left out. Active and inactive are the calls of the source. Unless noted, calls come from the whole dose curve.

Assay [1] can be described thus: qHTS assay for small molecule agonists of retinoid X receptor alpha signaling (AID 588544). As to conditions: HEK293T RXRa-UAS-bla, beta-lactamase reporter, 18 h; 530 nm emission. In general terms: In qHTS, concentration-response curves come from the screen itself.
Assay [2] concerns the target Retinoic acid receptor RXR-alpha (Homo sapiens) (UniProt P19793). The assay is described as above.
Assay [3] has as its target Thyroid hormone receptor beta (Homo sapiens) (UniProt P10828). Briefly: qHTS assay for small molecule agonists of thyroid hormone receptor beta signaling (AID 588545). The gist of the method:
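Cells (2500/well) were seeded, incubated 4 hrs at 37 C, dosed with a compound series, incubated 18 hrs, loaded with CCF4 dye for 2 hrs at RT, then read for fluorescence. Data were scaled between DMSO (0%) and 10 nM T3 (100%).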

Assay [4] has the same target. The experiment in a line: qHTS assay for small molecule antagonists of thyroid hormone receptor beta signaling (AID 588547; active = well fitted inhibition curve with a large enough effect in the signal ratio, with a control signal flat, not every such curve was filed as active; the % refers to the signal ratio;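 note: cells stimulated with 0.4 nM T3 agonist during compound exposure; series mostly up to about 77 µM; % is set by controls: 0 for no effect and ±100 for the full control effect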). The conditions noted are these: TR-UAS-bla HEK293, beta-lactamase ratio, antagonist mode, 18 h. The method in brief:
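TR-UAS-bla GripTite HEK293 cells in 2% charcoal/dextran FBS medium; compounds 0.59 nM to 92 uM with T3 at 0.4nM final, 18 h at 37 C. Beta-lactamase read by CCF4 fluorescence (460/530 nm); Hill fits gave IC50 and efficacy.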

Assay [5] deals with Luciferin 4-monooxygenase (Photinus pyralis) (UniProt P08659). Briefly: Biochemical firefly luciferase enzyme assay for NPC (AID 624030; active = well fitted curve in the direction sought with a large enough effect; an effect the other way counts as inactive or inconclusive;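 note: purified P. pyralis luciferase at 10 nM with luciferin and ATP substrate; series mostly up to about 59 µM; 0% = DMSO and -100% = full luciferase inhibition by PTC124 control; nearly all actives have a fitted effect of over 70% in size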). The gist of the method: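 Purified P. pyralis luciferase at 10 nM in 50 mM Tris Acetate (final), luminescence read within 5 minutes of enzyme addition to compounds. Activity normalised to PTC124 versus DMSO; concentration-response curves classed by r2, magnitude and activity.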

Assay [6] can be described thus: S16 Schwann cell viability assay (CellTiter-Glo assay) (AID 624031; active = well fitted curve in the direction sought with a large enough effect; an effect the other way counts as inactive or inconclusive;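 note: cellular ATP luminescence as a viability measure; series mostly up to about 58 µM; plate controls were DMSO-treated cells for no effect and cell-free wells for full effect; nearly all actives have a fitted effect of over 70% in size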). The gist of the method: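 Native S16 Schwann cells (rat), serum-containing medium, overnight attachment then 24 h drug exposure at 37 °C/5% CO2. CellTiter-Glo ATP signal; normalized to cell-free and vehicle wells.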
Assay [7] in a line: S16 Schwann cell PMP22 intronic element beta-lactamase assay (AID 624044).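 Note: 0% = DMSO and -100% = potassium clavulanate positive control; nearly all actives have a fitted effect of over 15% in size.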 The method in brief:
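Beta-lactamase reporter under a PMP22 intronic regulatory element in stable S16 rat Schwann cells; 24 h compound exposure. 460 nm blue signal normalized between DMSO (0%) and potassium clavulanate, with 535 nm FRET tracking viability; curves classed by r2 and response.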

A short description of assay [8]: qHTS of Trypanosoma Brucei Inhibitors: LOPAC Validation (AID 624147; active = well fitted curve in the direction sought with a large enough effect; an effect the other way counts as inactive or inconclusive; note: 0% is about no effect). The method in brief: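 In this concentration-response screen, enzyme-free wells defined baseline while DMSO plates tracked drift. Each reaction combined TbPYK, substrate, compound and 130 uM ADP for 45 min at room temperature. Kinase-Glo Plus luminescence gave the signal.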
Assay [9] addresses Glucagon-like peptide 1 receptor (Homo sapiens) (UniProt P43220). Briefly: qHTS of GLP-1 Receptor Agonists: LOPAC Validation (AID 624148; active = well fitted curve in the direction sought with a large enough effect; an effect the other way counts as inactive or inconclusive;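 note: 0% is about no effect; higher luminescence signal means agonism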). The method in brief: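 HEK293 cells stably co-expressing GLP-1R and a cAMP-responsive luciferase reporter, plated 12 hours before compound, then incubated 4-6 hr at 37 deg C. Luminescence read 12 min after detection reagent.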
Assay [10] can be described thus: qHTS of Nrf2 Activators: LOPAC Validation (AID 624149; active = well fitted curve in the direction sought with a large enough effect; an effect the other way counts as inactive or inconclusive; note: 0% is about no effect). The method in brief:
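Following overnight seeding in 5% FBS OPTI-MEM, AREc32_Fluc cells receive compounds for a 24 hr incubation at 37 deg C with 5% CO2. Steady-Glo is added, and after 30 min at RT luminescence is recorded.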

The nature of assay [11]: HTS Assay for Allosteric Antagonists of the Human D2 Dopamine Receptor: Hit Validation in HTRF (AID 624455; active = well fitted curve in the direction sought with a large enough effect; an effect the other way counts as inactive or inconclusive;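 note: stable D1 dopamine receptor cell line scored for blocking the D1 response; % is set by controls: 0 for no effect and ±100 for the full control effect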). The gist of the method: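 Validation of hits used D1 receptor stably expressed in cells with HTRF detection of response inhibition; origin screen measured calcium flux following EC80 dopamine in a force-coupled, inducible Hek293 Trex D2 cell line.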
(In general: In TR-FRET formats the signal depends on donor and acceptor labels being close together.)

Assay [12] deals with Vitamin D3 receptor (Homo sapiens) (UniProt P11473). The experiment in a line: qHTS assay for small molecule antagonists of vitamin D receptor signaling (AID 588541).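 Note: receptor activated by calcitriol during compound treatment; series mostly up to about 77 µM; % is set by controls: 0 for no effect and ±100 for the full control effect.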 The gist of the method: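 VDR-UAS-bla HEK293T cells in 2% charcoal-stripped FBS were stimulated with 1-alpha,25-dihydroxyvitamin D3 (3 nM final) plus compound for 16 h at 37 C. The beta-lactamase CCF4 readout was normalized to 50 nM agonist and DMSO, and Hill fits gave IC50.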

For assay [13] the target is unchanged. The experiment in a line: qHTS assay for small molecule agonists of vitamin D receptor signaling (AID 588543).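 Note: 0% = DMSO basal and 100% = reference agonist control.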 The method in brief:
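β-lactamase reporter, VDR-UAS-bla HEK293T, agonist mode. Cells plated 5 h at 37 °C, compound titration 16 h at 37 °C, CCF4 dye 2 h RT, ratio 460/530 nm. Hill fit → EC50, efficacy vs 50 nM 1α,25-(OH)2D3.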

The nature of assay [14]: qHTS assay for small molecule antagonists of retinoid X receptor alpha signaling (AID 588546).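 Note: cells stimulated with 9-cis-retinoic acid as agonist; % is set by controls: 0 for no effect and ±100 for the full control effect.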 The conditions noted are these: HEK293T RXRa-UAS-bla, beta-lactamase ratio, antagonist mode; measured here: W530 green channel, cytotoxicity proxy. The method in brief: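 Beta-lactamase reporter inhibition, read as CCF4 fluorescence ratio (ex 405, em 460/530 nm) after 2 h at RT. HEK293T UAS-bla cells, 2500/well, were stimulated with 9-cis-RA at 500 or 100 nM final alongside test compound for 18 h at 37 C.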

Assay [15] addresses Voltage-gated inwardly rectifying potassium channel KCNH2 (Homo sapiens) (UniProt Q12809). The experiment in a line: qHTS Assay for Small Molecule Inhibitors of the Human hERG Channel Activity (AID 588834; active = well fitted curve in the direction sought with a large enough effect; an effect the other way counts as inactive or inconclusive;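 note: lower thallium flux fluorescence means stronger hERG block; nearly all actives have a fitted effect of over 50% in size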; note: potency is the fitted concentration of half-maximal effect). The gist of the method:
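Thallium-flux (FluxOR) read-out on FDSS: fluorescence read 10 s before and 2 min after stimulation buffer. hERG-BacMam-transduced U2OS cells, compound exposure about 10 min. AC50 by standard Hill equation.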

Assay [16] can be described thus: S16 Schwann cell PMP22 intronic element firefly luciferase assay (AID 624032; active = well fitted curve in the direction sought with a large enough effect; an effect the other way counts as inactive or inconclusive; note: nearly all actives have a fitted effect of over 30% in size; note: potency is the fitted concentration of half-maximal effect). The gist of the method:
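Rat S16 Schwann cells stably carrying firefly luciferase driven by a PMP22 intronic element, in 10% FBS, treated 24 h at 37 C. ONE-Glo luminescence normalized to PTC124 control and DMSO (0%); curves classed by r2, magnitude and activity.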

For assay [17], the target named is Glutaminase kidney isoform, mitochondrial (Homo sapiens) (UniProt O94925). Briefly: qHTS for Inhibitors of Glutaminase (GLS): LOPAC Validation (AID 624146; active = well fitted curve in the direction sought with a large enough effect; an effect the other way counts as inactive or inconclusive;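 note: glutamate product detected by oxidase and peroxidase coupled Amplex red fluorescence gain; series mostly up to about 46 µM; % is set by controls: 0 for no effect and ±100 for the full control effect; nearly all actives have a fitted effect of over 60% in size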). The method in brief:
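Coupled fluorescence readout: glutamate oxidase/HRP/Amplex Red detect glutamate formed by hKGA from L-glutamine (1 mM solution added). Buffer 45 mM KH2PO4 pH 8.2, 0.02% Tween-20; reads at t0 and 30 min RT.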

Retinoic acid receptor RXR-alpha (Homo sapiens), sequence (P19793 whole entry, looked up): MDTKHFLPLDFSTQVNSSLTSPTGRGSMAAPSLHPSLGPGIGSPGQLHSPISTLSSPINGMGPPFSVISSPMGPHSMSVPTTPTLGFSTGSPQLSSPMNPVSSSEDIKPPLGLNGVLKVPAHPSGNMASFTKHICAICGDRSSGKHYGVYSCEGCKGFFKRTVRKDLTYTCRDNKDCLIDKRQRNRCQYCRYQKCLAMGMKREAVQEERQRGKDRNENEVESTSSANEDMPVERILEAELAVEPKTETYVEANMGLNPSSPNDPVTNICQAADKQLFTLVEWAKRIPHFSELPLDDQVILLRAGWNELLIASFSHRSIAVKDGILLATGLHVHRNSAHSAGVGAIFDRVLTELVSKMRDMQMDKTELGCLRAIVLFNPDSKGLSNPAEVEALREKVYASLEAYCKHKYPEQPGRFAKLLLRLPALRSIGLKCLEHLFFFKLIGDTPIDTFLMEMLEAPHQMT
Vitamin D3 receptor (Homo sapiens), sequence (P11473 whole entry, looked up): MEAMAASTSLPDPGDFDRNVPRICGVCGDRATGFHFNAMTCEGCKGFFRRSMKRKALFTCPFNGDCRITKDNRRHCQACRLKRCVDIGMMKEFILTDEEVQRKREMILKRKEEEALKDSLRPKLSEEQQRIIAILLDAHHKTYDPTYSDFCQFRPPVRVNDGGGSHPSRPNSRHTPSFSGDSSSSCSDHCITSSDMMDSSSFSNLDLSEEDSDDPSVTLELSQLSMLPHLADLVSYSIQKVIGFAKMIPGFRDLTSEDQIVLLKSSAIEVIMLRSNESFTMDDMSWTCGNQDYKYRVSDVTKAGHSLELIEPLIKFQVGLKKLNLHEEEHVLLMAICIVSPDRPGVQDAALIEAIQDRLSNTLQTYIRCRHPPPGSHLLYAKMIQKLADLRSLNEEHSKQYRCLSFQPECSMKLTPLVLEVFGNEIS
Luciferin 4-monooxygenase (Photinus pyralis), sequence (P08659 whole entry, looked up): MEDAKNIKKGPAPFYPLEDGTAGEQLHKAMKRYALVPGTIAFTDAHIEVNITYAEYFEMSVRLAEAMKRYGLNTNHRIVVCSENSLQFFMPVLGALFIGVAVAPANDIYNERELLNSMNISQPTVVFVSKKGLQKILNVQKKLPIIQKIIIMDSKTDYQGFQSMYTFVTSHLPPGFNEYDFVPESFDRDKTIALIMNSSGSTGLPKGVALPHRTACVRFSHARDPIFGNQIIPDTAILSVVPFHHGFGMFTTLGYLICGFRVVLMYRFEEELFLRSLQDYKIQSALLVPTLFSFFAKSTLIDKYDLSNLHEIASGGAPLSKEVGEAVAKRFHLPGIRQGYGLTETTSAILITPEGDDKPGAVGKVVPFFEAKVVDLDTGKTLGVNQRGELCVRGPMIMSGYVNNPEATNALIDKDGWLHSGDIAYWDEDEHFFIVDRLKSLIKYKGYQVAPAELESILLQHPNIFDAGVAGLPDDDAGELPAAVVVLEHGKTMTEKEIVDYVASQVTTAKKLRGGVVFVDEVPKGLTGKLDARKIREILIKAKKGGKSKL
Thyroid hormone receptor beta (Homo sapiens), sequence (P10828 whole entry, looked up): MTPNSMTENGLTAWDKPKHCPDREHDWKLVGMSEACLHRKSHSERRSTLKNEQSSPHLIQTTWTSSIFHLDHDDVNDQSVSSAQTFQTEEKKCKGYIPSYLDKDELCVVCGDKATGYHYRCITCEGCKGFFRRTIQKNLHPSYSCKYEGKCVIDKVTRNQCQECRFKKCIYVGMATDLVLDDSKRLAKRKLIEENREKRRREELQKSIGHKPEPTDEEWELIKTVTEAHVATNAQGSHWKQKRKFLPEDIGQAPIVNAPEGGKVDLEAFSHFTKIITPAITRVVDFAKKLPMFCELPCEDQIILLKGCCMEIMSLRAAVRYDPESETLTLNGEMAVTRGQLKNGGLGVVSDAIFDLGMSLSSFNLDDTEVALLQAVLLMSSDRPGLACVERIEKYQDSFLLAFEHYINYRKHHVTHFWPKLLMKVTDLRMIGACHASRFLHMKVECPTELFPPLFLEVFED
Glucagon-like peptide 1 receptor (Homo sapiens), sequence (P43220 whole entry, looked up): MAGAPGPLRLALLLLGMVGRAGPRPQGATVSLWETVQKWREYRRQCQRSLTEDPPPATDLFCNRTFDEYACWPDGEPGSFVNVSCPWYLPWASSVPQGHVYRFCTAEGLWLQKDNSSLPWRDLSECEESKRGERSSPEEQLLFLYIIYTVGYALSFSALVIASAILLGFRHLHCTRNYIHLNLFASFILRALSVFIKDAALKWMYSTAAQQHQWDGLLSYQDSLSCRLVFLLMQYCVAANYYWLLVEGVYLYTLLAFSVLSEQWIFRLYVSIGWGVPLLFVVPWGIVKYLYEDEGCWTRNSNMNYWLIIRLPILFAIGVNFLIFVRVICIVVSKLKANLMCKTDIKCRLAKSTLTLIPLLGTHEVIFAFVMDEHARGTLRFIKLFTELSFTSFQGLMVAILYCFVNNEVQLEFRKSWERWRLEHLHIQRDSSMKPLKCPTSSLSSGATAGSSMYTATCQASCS
Voltage-gated inwardly rectifying potassium channel KCNH2 (Homo sapiens), sequence (Q12809 whole entry, looked up): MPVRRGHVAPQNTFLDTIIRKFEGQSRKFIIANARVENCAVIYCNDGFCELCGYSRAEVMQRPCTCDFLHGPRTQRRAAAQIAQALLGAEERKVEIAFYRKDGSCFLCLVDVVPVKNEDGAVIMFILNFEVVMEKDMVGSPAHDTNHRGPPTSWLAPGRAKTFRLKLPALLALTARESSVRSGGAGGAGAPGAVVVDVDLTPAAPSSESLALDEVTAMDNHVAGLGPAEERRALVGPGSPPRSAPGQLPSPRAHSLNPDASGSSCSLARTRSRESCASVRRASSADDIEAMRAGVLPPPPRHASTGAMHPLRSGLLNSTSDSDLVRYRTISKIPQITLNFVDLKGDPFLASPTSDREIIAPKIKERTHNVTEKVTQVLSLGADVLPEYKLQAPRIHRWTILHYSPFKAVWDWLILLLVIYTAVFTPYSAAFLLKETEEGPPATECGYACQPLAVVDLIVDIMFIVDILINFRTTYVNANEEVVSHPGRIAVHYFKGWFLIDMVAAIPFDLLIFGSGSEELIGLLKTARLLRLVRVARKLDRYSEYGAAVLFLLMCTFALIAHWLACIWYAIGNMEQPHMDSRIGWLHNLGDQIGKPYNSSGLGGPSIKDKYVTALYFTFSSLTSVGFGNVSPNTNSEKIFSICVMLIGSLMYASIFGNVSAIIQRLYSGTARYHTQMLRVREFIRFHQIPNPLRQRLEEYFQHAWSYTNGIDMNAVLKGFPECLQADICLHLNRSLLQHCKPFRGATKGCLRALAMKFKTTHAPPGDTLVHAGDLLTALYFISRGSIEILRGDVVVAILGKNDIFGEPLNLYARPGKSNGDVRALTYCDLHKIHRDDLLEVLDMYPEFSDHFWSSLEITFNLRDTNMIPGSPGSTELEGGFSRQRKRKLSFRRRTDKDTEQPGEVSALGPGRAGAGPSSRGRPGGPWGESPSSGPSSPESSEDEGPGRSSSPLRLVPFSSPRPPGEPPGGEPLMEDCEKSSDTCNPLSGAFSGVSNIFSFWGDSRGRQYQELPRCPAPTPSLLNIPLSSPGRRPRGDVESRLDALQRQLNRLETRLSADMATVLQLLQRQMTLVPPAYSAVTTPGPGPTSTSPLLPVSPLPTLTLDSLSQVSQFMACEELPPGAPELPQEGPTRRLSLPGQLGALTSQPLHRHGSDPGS
Glutaminase kidney isoform, mitochondrial (Homo sapiens), sequence (O94925 whole entry, looked up, canonical isoform): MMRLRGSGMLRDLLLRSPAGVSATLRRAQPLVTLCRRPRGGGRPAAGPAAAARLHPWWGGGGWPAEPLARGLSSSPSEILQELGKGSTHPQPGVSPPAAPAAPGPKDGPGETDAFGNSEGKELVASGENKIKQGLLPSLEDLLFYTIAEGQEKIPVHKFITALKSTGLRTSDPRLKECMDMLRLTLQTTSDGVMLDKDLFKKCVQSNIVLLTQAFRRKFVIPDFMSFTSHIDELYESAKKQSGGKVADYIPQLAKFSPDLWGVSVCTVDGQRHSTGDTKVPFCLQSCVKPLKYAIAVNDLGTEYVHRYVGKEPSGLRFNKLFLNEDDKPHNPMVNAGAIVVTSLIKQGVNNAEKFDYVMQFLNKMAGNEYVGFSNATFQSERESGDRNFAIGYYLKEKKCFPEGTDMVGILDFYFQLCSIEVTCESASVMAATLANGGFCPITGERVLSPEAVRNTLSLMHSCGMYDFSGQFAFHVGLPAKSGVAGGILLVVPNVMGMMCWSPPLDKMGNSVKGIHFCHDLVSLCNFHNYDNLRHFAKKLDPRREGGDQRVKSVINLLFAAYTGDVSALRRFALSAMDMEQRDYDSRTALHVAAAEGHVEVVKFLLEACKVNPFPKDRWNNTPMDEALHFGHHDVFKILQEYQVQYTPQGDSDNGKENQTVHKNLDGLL

`CC(CN1c2ccccc2Sc2ccccc21)N(C)C` (stereo not drawn): the max response in [1] worked out at 10.3%. Besides, the compound was classed as inactive in [2], in [3], in assay [8], in assay [9], in assay [10] and in assay [11]. The activity change % (negative = inhibition) in [4] is -18.5% (inactive). The Potency result in assay [5], in assay [6] and in [7] was “inactive” in each case.
For `NC(=O)N/N=C/c1ccc([N+](=O)[O-])o1`, the call in [12], in assay [13] and in [3] was inactive. In [14], the max response is 1.55% and -8.19%. In addition, the activity change % (negative = inhibition) in assay [4] was 0.5% (inactive). Further, the Potency entry in assay [15], in assay [5], in assay [6] and in assay [7] was “inactive” in each case. In addition, the Potency in assay [16] is 10.2 µM (active).
With `COC(=O)[C@H]1[C@H]2C[C@@H]3c4[nH]c5cc(OC)ccc5c4CCN3C[C@H]2C[C@@H](OC(=O)COc2ccc(OC)cc2)[C@@H]1OC`, the Potency in assay [15] was 0.141 µM (active).
Regarding `O=C1O[C@H]([C@@H](O)CO)C(O)=C1O`, the max response in assay [1] was -15.9% and -7.94%; in assay [14] it was -3.01%. For the same compound, the call in assay [2] and in assay [3] was inactive. In [4], the activity change % (negative = inhibition) was 4.68% (inactive) and -9.73% (inactive). Moreover, the Potency result in assay [15], in assay [5] and in assay [6] was “inactive” each time.
`O=C1c2c(O)cccc2Cc2cccc(O)c21`: the max response in assay [1] is -24.2%; in assay [14] it was -14.8%. The call in assay [2] and in assay [3] was inactive. Moreover, the activity change % (negative = inhibition) in assay [4] is 3.09% (inactive). Also, the Potency result in assay [15], in assay [5], in [6] and in assay [16] was “inactive” throughout.
For `COc1ccccc1O`, the compound was called inactive in assay [12], in assay [13], in assay [2] and in assay [3]. Besides, the max response was -7.45% and -9.73% and 7.42% in [1]; -10.5% and -8.87% and -4.21% in [14]. Besides, the activity change % (negative = inhibition) in assay [4] is 8.27% (inactive) and 8.42% (inactive) and 1.01% (inactive). Moreover, the Potency entry in assay [15], in assay [5], in assay [6] and in assay [16] was “inactive” each time.
In the case of `CN(C)CCOC(C)(c1ccccc1)c1ccccn1` (stereo not drawn), the result in [12], in [13], in assay [2], in assay [3], in [8] and in assay [9] was inactive. Further, the compound was called inactive in assay [10] and in assay [11]. Also, the max response turned out to be 19.3% in assay [1] and 3.38% in assay [14]. Besides, in assay [4], the activity change % (negative = inhibition) was -6.28% (inactive). The Potency entry in [15] and in assay [17] was “inactive” throughout.
In the case of `NC(=O)c1ncn([C@@H]2O[C@H](CO)[C@@H](O)[C@H]2O)n1`, the compound was classed as inactive in [12], in [13], in assay [2], in assay [9], in assay [10] and in [11]. Moreover, the max response in [1] came to 18.3%. In addition, in [4], the activity change % (negative = inhibition) was -19.8% (inactive). Also, the Potency result in assay [15] and in [17] was “inactive” in each case.
As to `Nc1ccc(S(=O)(=O)Nc2nccs2)cc1`, the result in assay [12], in [13] and in assay [2] was inactive. Also, the max response in assay [1] was 11.3%; in assay [14], -9.52%. The Potency entry in assay [15], in assay [5], in [6] and in assay [16] was “inactive” in each case.
For `Cc1cc2nc3c(=O)[nH]c(=O)nc-3n(C[C@H](O)[C@H](O)[C@H](O)CO)c2cc1C`, the activity change % (negative = inhibition) in assay [4] was -25% (inactive).
As to `CCCCCCCCCCCCOS(=O)(=O)O`, the outcome in [12], in assay [13], in [2] and in [3] was inactive. In addition, the max response is -1.31% [middle of 4 runs] in assay [1] and -7.08% [middle of 4 runs] in assay [14]. In [4], the activity change % (negative = inhibition) is -2.2% (inactive). Moreover, the Potency result in [15], in [6] and in assay [7] was “inactive” in each case.
